Compounds without any hit were thinned out: in the full panel of roughly 83,000, 20% have a hit.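 Treatment: one concentration, 48 hours, 96-well format. Scoring: percent growth, with anything below 10 considered active.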 A number with no mark means an inactive call. The source made the active and inactive calls.
system: SK-MEL-2 melanoma; assay: NCI-60 one-dose screen, 48 h (100 = growth as untreated, 0 = no growth, -100 = all killed); settings: 10 µM unless noted

| SMILES | growth |
| --- | --- |
| NC(=O)c1ncn2c(=O)n(CCF)nnc12 | -6.14% (active) |
| Cc1csc(/N=C(N)/N=C(\N)c2cccc(C#N)c2)n1 | 47.8% |
| C=C(C)[C@@H]1CC[C@]2(COCCCNCCCN)CC[C@]3(C)[C@H](CC[C@@H]4[C@@]5(C)CC[C@H](O)C(C)(C)[C@@H]5CC[C@]43C)[C@@H]12 | 99.1% |
| O=C(/C=C/c1cccc(F)c1)c1cccc(OCCCOc2cccc(C(=O)/C=C/c3cccc(F)c3)c2)c1 | 97.3% |
| Cc1ccc(C(=O)CSc2nc3ccccc3c(=O)n2C)cc1 | 95.7% |
| Cc1ccc2c(n1)C(=O)C(Cl)=C(Nc1ccc(C#N)cc1)C2=O | 104% |
| CC(C)(O)c1cncc(-c2ccc3ncc(C#N)c(N4CCc5cc(F)c(Cl)cc54)c3c2)c1 | -5.06% (active) |

system: EKVX NSCLC; assay: as above; settings: 10 µM unless noted

| SMILES | growth |
| --- | --- |
| O=S(=O)(NCCCNc1nccc(-c2[nH]c(-c3ccccc3)nc2-c2ccc(F)c(O)c2)n1)c1cccc(F)c1 | 99.8% |
| Cn1cc(-c2cc3ncnc(Nc4ccc(NC(=O)Nc5cc(C(C)(C)C)on5)cc4)c3s2)cn1 | 48.2% |
| Cn1ncc2c(C(=O)c3ccc(F)cc3)nc(C(C)(C)C)nc21 | 98.9% |
| N#Cc1c(-c2cccs2)cc(-c2cnccn2)nc1SCC(=O)N/N=C/c1ccc(Cl)cc1 | 93.5% |
| O=C(/C=C/c1cc(Cl)ccc1Cl)Nc1ncc(Cc2ccc(Cl)cc2)s1 | 30.2% |
| CNC(=O)c1cc(N2CCc3cc(NC(=O)Nc4ccc(N5CCN(C)CC5)c(C(F)(F)F)c4)ccc32)ccn1 | 82.3% |
| CCc1cc(O)ccc1Nc1cc(-c2ccc(-n3cccn3)cc2)[nH]n1 | 63% |
| COc1ccc2[nH]cc(-c3nc(N)nnc3-c3cn(C)c4ccc(Br)cc34)c2c1 | 38.1% |
| CCCCCCCCCCCC(=O)NC(C)(C)C(=O)N1CCCC1C(=O)NC(C)(C)C(=O)NC(C)(C)C(=O)N1CCCC1C(=O)NC(C)(C)C(=O)NC(C)(C)C(=O)N1CCCC1C(=O)NC(C)C(=O)NCCC(=O)NC(C)C(=O)NC(C)(C)C(=O)NC(C)(C)C(=O)NC(C)(C)C(=O)NCCC(=O)NC(C)(C)C(=O)NC(C)(C)C(=O)NC(C)(C)C(=O)NC(C)C(=O)NCCC(=O)O (centres undefined) | -88.5% (active) |
| CCCc1[nH]c(-c2cc(N)ccc2Cl)c2c1C(=O)CCCC2 | 90.3% |
| CC1=C(C)C(=O)C(Nc2ccc(C)cc2)=C(Br)C1=O | 79.3% |
| O=S(=O)(Oc1ccc(-c2cn3ccsc3n2)cc1)c1cccc(C(F)(F)F)c1 | 94.3% |
| C#CCOc1cccc(/C(N)=N/C(N)=N/c2nc3ccccc3s2)c1 | 73.8% |
| CCOC(=O)c1c(NC(=O)c2ccc(C(F)(F)F)cc2)sc2c(CN3CCN(C)CC3)c(O)ccc12 | 21.5% |
| Cc1ccc(NC(=O)Nc2nc3ccc([N+](=O)[O-])cc3s2)cc1 | 4.01% (active) |
| CCOC(=O)c1c(NCC(=O)Nc2cccc([N+](=O)[O-])c2)sc(C(C)=O)c1C | 0.605% (active) |
| O=C(CCCCCCNC(=O)C(O)(O)C(F)(F)F)Nc1ccc(Br)cc1 | 33.3% |
| Cc1ccccc1N1CCN(C2=C(Cl)C(=O)c3ncccc3C2=O)CC1 | 95.4% |
| O=C1[C@@H]2Cc3c([nH]c4ccccc34)[C@H](c3ccc(Br)cc3)N2C(=O)CN1C1CCN(Cc2c(Cl)cccc2Cl)CC1 | 88.4% |
| Cc1ccc(CSC2=C(Cl)CN(c3ccc(Cl)cc3)C2=O)cc1 | 104% |
| COC(=O)CCCNCCCn1ccc2cc(NCc3cccc(-c4ccccc4)c3C)ccc21 | 73.6% |
| C#CCOc1ccccc1/C=N/Nc1nc(-c2ccc(Cl)cc2)cs1 | 77.5% |
| CC(=O)c1c([Si](C)(C)C)c2cc(C#N)ccn2c1C(=O)c1ccc(Br)cc1 | 86.9% |
| O=C(COc1ccc(/C=C2\C(=O)Nc3ccc(F)cc32)cc1)Nc1ccccc1 | 95.8% |
| COc1ccc(CC(C)=C(c2ccc(OCCN3CCCC3)cc2)c2ccc(OCCN3CCCC3)cc2)cc1 | -90.8% (active) |
| O=C(CSc1nc2ccccc2c(=O)n1-c1ccc(S(=O)(=O)Nc2ccc(Cl)nn2)cc1)Nc1ccc(S(=O)(=O)Nc2ccc(Cl)nn2)cc1 | 99.8% |
| C=C(C)[C@@H]1CC[C@]2(COP(=O)(OCC)OCC)CC[C@]3(C)[C@H](CC[C@@H]4[C@@]5(C)CC[C@H](OP(=O)(OCC)OCC)C(C)(C)[C@@H]5CC[C@]43C)[C@@H]12 | 26.6% |
